Data taken from PubChem BioAssay AID493212 (National Center for Advancing Translational Sciences (NCATS), 2011).
The list shows a part of the results. Inconclusive results are not listed. The source made the active and inactive calls. Calls follow the shape of the dose curve; as a rule, active = well fitted inhibition curve with a large enough effect; inconclusive = small, poorly fitted or top-dose-only effect; inactive = no such curve, though single readings can be large or run the other way.

Target: Lysine-specific demethylase 4E (Homo sapiens) (UniProt B2RXH2)
Sequence (B2RXH2 1-337 limits assumed): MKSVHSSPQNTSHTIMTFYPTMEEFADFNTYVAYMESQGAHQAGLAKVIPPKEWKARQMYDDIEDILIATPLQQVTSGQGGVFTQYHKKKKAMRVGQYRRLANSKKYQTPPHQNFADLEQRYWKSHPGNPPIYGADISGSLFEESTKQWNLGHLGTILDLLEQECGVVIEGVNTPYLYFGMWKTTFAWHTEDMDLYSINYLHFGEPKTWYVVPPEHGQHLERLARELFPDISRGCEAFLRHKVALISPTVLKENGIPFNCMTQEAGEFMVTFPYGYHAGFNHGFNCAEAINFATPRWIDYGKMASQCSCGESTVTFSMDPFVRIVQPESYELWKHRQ
Experiment: Inhibitors of Human Jumonji Domain Containing 2E (JMJD2E): 8HQs - Round 1
Settings: FDH-coupled NADH fluorescence (FDH is formaldehyde dehydrogenase)
From the text: The fine interplay among methylation states of several lysine residues on the tails of histone proteins is a major determinant of the transcriptional state of the associated DNA coding regions and is commonly referred to as the histone code. Histone lysine demethylases catalyze the removal of methyl groups from methylated lysine sidechains on histones H3 and H4, thus antagonizing the reactions catalyzed by histone lysine methyltransferases. […] In search for novel inhibitors of JMJD2E demethylase, a member of the largest set of histone demethylases belonging to the Fe(II) and 2-oxoglutarate oxygenase (2OG) superfamily, we performed a quantitative high-throughput screen (Inglese 2006) by using an assay which utilizes a trimethylated peptide substrate corresponding to a fragment of histone H3 (sequence ARKme3STGGK) with detection of the formaldehyde co-product in real time by a formaldehyde dehydrogenase (FDH) coupled reaction. FDH catalyzes oxidation of formaldehyde to formic acid with the concomitant reduction of the non-fluorescent beta-nicotinamide adenine dinucleotide hydrate (NAD+) cofactor to the fluorescent NADH co-product. This assay is a following of SAR around 8-hydroxyquinoline-based inhibitors of JMJD2E. References: Inglese, J., Auld, D., Jadhav, A., Johnson, R., Simeonov, A., Yasgar, A., Zheng, W. and Austin, C. Proc Natl Acad Sci USA 2006, 103, 11473-11478. N. R. Rose, S. S. Ng, J. Mecinovic, B. M. Lienard, S. H. Bello, Z. Sun, M. A. McDonough, U. Oppermann and C. J. Schofield, J Med Chem, 2008, 51, 7053-7056. Sakurai, M., Rose, N., Schultz, L., Quinn, A., Jadhav, A., Ng, S., Oppermann, U., Schofield, C.J. and Simeonov, A. Mol BioSystems 2009, in press. S. Michael, D. Auld, C. Klumpp, A. Jadhav, W. Zheng, N. Thorne, C. Austin, J. Inglese and A. Simeonov, Assay Drug Dev Technol, 2008, 6, 637-657. Assay Provider: Structural Genomics Consortium [SGC] Screening Center PI: Austin, C.P. Screening Center: NIH Chemical Genomics Center [NCGC]
Reagents and Controls: Ferrous ammonium sulfate, (+)-sodium L-ascorbate, beta-nicotinamide adenine dinucleotide hydrate (NAD+), Tween-20, formaldehyde dehydrogenase from P. putida (FDH), and disodium 2-oxoglutarate were from Sigma (St. Louis, MO). Black solid-bottom 384-well or 1,536-well assay plates were from Greiner Bio-One (Monroe, NC). Enzyme was supplied by Prof. Udo Oppermann, SGC-Oxford. The catalytic domain of human JMJD2E (residues 1-337) was produced as an N-terminally His6-tagged protein in E. coli, and purified by Ni-affinity chromatography and size-exclusion chromatography, and stored in HEPES 50 mM/ NaCl 500 mM pH 7.5, as reported in Rose 2008. The trimethylated histone peptide substrate ARK(me3)STGGK was synthesized and HPLC-purified by the Tufts University Core Facility (Boston, MA). Substrate solution (Sakurai 2009) contained 50 uM ARK(me3)STGGK, 0.00025 U/uL FDH, 50 uM 2-oxoglutarate, 250 uM NAD+, 1 mM ascorbate, and 10 uM ferrous ammonium sulfate. Controls and plate map: Buffer (150 mM HEPES pH 7.5 containing 0.01% Tween-20) in columns 3 and 4 as negative control (no enzyme) and 100 nM JMJD2E final concentration in columns 1,2, and 5-48. […] The plate was transferred to ViewLux imager where an initial reading using standard UV optics (Ex 340 nm, Em 450 nm) was obtained. The plate was then removed from the reader, incubated for 30 minutes at room temperature, and returned to the reader for a second fluorescence reading. […]

Potency, active:
Oc1cccc2cc(-c3ccncc3)cnc12 18.2 µM
Nc1ccc(Nc2cc(O)c3ncccc3c2)cc1 32.4 µM
Oc1ccc(/C=C/c2c(F)cccc2F)c2cccnc12 8.91 µM
CC(=O)NC(c1cccs1)c1cc(Cl)c2cccnc2c1O (stereo not given) 12.9 µM
Oc1c(CN2CCCC2)cc(COCc2ccccc2)c2cccnc12 5.01 µM
